Bioassay records: PubChem, National Center for Advancing Translational Sciences (NCATS)
Compounds with a hit are over-represented: about 11% of the library has one in this group of screens.
AMA1-RON2 inh: qHTS for Inhibitors of AMA1-RON; Towards Development of Antimalarial Drug Lead: Primary Screen | Potency, µM (top dose mostly 58.2 µM), without a hit: at the highest dose activity change, negative = inhibition, most hits filed as inhibitors | 360,000 tested, 0.2% active | AlphaScreen AMA1-biotinylated RON2 peptide binding | Plasmodium falciparum AMA1 (3D7) - RON2 peptide interaction;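 further: 0% = vehicle wells and -100% = peptide control; nearly all actives have a fitted effect of over 45% in size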
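AMA1 (3D7) with his tag at 25 nM final met compounds first, then biotinylated RON2 peptide at 25 nM; detection used donor plus acceptor beads, 10 µg/mL apiece, read by AlphaScreen after 30 min at room temperature.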
AmpC detergent: qHTS Inhibitors of AmpC Beta-Lactamase (assay with detergent); AmpC hydrolysis of nitrocefin, absorbance 480 nm, 0.01% Triton; Potency, µM (top dose mostly 114 µM), inactives show at the top dose activity change, negative = inhibition, most hits filed as inhibitors; 370,000 tested, 0.041% active;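 further: 0% = no-compound wells and -100% = no-enzyme wells; nearly all actives have a fitted effect of over 25% in size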
Target sequence (P00811 whole entry, looked up): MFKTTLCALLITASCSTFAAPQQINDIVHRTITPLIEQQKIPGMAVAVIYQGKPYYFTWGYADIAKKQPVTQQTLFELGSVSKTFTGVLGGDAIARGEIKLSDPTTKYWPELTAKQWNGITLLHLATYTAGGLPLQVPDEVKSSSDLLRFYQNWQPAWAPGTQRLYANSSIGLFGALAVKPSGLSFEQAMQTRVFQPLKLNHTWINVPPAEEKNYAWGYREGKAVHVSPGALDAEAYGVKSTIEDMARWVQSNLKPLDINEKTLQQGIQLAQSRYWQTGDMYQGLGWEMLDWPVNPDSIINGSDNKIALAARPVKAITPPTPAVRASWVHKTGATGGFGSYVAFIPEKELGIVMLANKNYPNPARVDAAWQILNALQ
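AmpC (5.3 nM in the dispensed reagent) in 20 mM phosphate pH 7.0 with 0.01% (detergent screen) or 0.0001% Triton X-100 was preincubated with compounds for 15 min at room temperature. Nitrocefin was then added from an 800 uM solution, and hydrolysis was followed at 480 nm.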
HCV inh: qHTS Assay for Inhibitors of Hepatitis C Virus (HCV) | Huh7.5.1 HCVcc-Cre infection, luciferase reporter, 44 h | Potency, µM (doses to about 41.8 µM), for the others: top-dose activity change, negative = inhibition, most hits filed as inhibitors | 340,000 tested, 3.4% active | AID 651820, 2012
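Luciferase read-out (15 sec integration) after a 15 min room-temperature substrate step quantifies HCVcc-Cre infection. Cells, 1,000 per well, had compound added 4 h post-plating, then virus at ~0.5 moi, and were cultured 44 h.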
Pf growth 96h: Primary qHTS for delayed death inhibitors of the malarial parasite plastid, 96 hour incubation; P. falciparum luciferase reporter growth, 96 h; Potency, µM (doses to about 28.7 µM), inactives show at the highest dose activity change, negative = inhibition, actives largely listed as inhibitors; 320,000 tested, 6.9% active; AID 504834, 2011
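Delayed-death screen, second-generation endpoint: infected erythrocytes, 2% hematocrit, 0.05% parasitemia final; 96 hours at 37 C, 5% CO2; luciferase detection reagent; luminescence decrease equals reduced growth.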
AmpC inh no detg: qHTS Inhibitors of AmpC Beta-Lactamase (assay without detergent) | Potency, µM (series often up to 57.1 µM), without a hit: at the highest dose activity change, negative = inhibition, most hits filed as inhibitors | AmpC nitrocefin hydrolysis, absorbance 480 nm, 0.0001% Triton | 330,000 tested, 0.52% active | P00811;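 further: plate controls were no compound for no effect and no enzyme for full effect; nearly all actives have a fitted effect of over 20% in size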
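20 mM phosphate pH 7.0 + 0.01% (detergent screen) or 0.0001% Triton X-100; 5.3 nM AmpC reagent; cpd preinc 15 min RT; nitrocefin (800 uM stock) to start; A480 q20 s × 4 min; Activity was normalised to no-enzyme and no-compound control wells.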
Pf growth 48h: Primary qHTS for delayed death inhibitors of the malarial parasite plastid, 48 hour incubation; Potency, µM (titrated, usually from 28.7 µM), inactives show at the highest dose activity change, negative = inhibition, usual class: inhibitors; 310,000 tested, 5.9% active; P. falciparum luciferase growth in erythrocytes, 48 h
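Luciferase-expressing parasites in RBCs, 2% Hct / 0.1% parasitemia final; RPMI 1640 + 0.5% Albumax; 37 C, 5% CO2, one generation; luminescence read-out, lower signal = inhibition.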
Active calls of the source: *; u = inconclusive; x = not tested or not shown; ! = not confirmed by another sample; [ ] = dose if it differs, or a comment. The call rests on the fitted dose curve; in most records, active means well fitted curve in the direction sought with a large enough effect; inconclusive means small, poorly fitted or top-dose-only effect, or another doubt; inactive means no such curve, though single readings can be large; an effect the other way counts as inactive or inconclusive. Unless noted, on the % scale 0 is the no-effect control and ±100 the full control effect; potency means the concentration at half of the fitted maximal effect.

SMILES	AMA1-RON2 inh	AmpC detergent	HCV inh	Pf growth 96h	AmpC inh no detg	Pf growth 48h
Cc1nn(C)c2ncc(C(N)=O)c(Oc3cccnc3)c12	7%	-7%	10%	2%	-9%	-8%
CCN(CC)CCCNc1nc2ccccc2c2nc(-c3ccncc3)nn12	-17%	6%	u	4.1µM*	25%	6.6µM*
COC(=O)[C@@]1(Cc2ccc(F)cc2)[C@H]2c3cc(C(=O)N(C)C)n(Cc4ccc(S(C)(=O)=O)cc4)c3C[C@H]2CN1C(=O)c1ccccc1	-8%	x	x	x	x	x
CNc1nc2c(c(=O)n(C)c(=O)n2C)n1CCCc1ccccc1	5%	-6%	11µM*	u	0%	25%
O=C(NCCCn1ccnc1)c1ccc2ccccc2c1	4%	3%	17%	12µM*	-8%	1%
COc1cc(C)c(Cl)cc1S(=O)(=O)N1CCSC1	-11%	u	5%	12µM*	-20%	-3%
CCN(CC(=O)Nc1ccc(NC(C)=O)cc1)C(=O)/C=C/c1ccc(S(=O)(=O)N2CCCCCC2)cc1	12%	6%	30%	4.7µM*	62%	3.3µM*
CCc1c(C)c2ccc3c(c2oc1=O)CN(Cc1ccccc1)CO3	x	5%	x	x	x	x
CCN(C(=O)CSc1nc2c(cnn2-c2ccccc2)c(=O)[nH]1)C1CCS(=O)(=O)C1 (centres undefined)	2%	-4%	23%	u	-18%	u
CCCOc1cccc(C(=O)N(Cc2cc(OC)c(OC)c(OC)c2)C2CCS(=O)(=O)C2)c1 (centres undefined)	x	-2%	x	x	x	x
CCCCC(C(=O)NC1CCCC1)N(C(=O)c1snc(C(N)=O)c1N)c1ccc(F)cc1 (centres undefined)	-6%	3%	u	5.9µM*	-16%	u
CCN1C(=O)/C(=C\c2ccncc2)SC1=S	16%	6%	7%	39%	-17%	0%
CCC(CC)C(=O)NCc1nc2cccnc2n1Cc1ccc(F)cc1	x	-4%	x	x	x	x
CCC(C)(C)NC(=O)C(c1cccc(OC)c1OC)N(Cc1ccccc1)C(=O)CCC(=O)Nc1cc(C)on1 (centres undefined)	-4%	3%	10%	21%	77%	u
Cc1ccc(O)c(C(=O)c2cnc3c(c2)CN(CCC(C)C)C(=O)N3)c1	-3%	-9%	u	5.2µM*	-28%	2.9µM*
Cc1cccc(N(C(=O)c2nsc(Cl)c2Cl)C(C(=O)NC2CCCC2)c2ccc(O)cc2)c1C (centres undefined)	-3%	7%	u	u	-11%	7.4µM*
O=C(COc1ccc(Cl)cc1Cl)NCCCn1ccnc1	-2%	5%	-2%	x	-23%	6.6µM*
COc1cccc(N(C(=O)c2snc(C(N)=O)c2N)C(C(=O)NCc2ccccc2)c2ccc(O)cc2)c1 (centres undefined)	5%	-6%	u	-27%	-23%	u
CCOc1ccc(NC(=O)c2cc(=O)c3ccc(C)c(C)c3o2)cc1	x	2%	x	x	x	x
CC(=O)Nc1nonc1-c1nnc(SCC(=O)Nc2cccc(C)c2C)n1-c1ccccc1	x	9%	x	x	x	x
Cc1[nH]n(-c2ccccc2)c(=O)c1N=Nc1cccc([N+](=O)[O-])c1	11%	u	12%	67%	-25%	49%
CCc1cc(=O)oc2cc(C)cc(OCC(=O)NCc3ccncc3)c12	-1%	1%	16%	-12%	-8%	-1%
CC(=O)Nc1c(C)nn(-c2ccccc2)c1N1CCC(C(=O)Nc2ccc(F)cc2Cl)CC1	x	15%	x	x	x	x
CCCCCCCCCCOC(=O)C[N+](C)(C)C/C=C(/C)Cl	1%	4%	7%	2.3µM*	164%	u
Cc1ccc(/C=N/n2cc(-c3ccccc3)[nH]c2=S)s1	79%	-9%	-1%	u	-37%	u
SMILES	AMA1-RON2 inh	AmpC detergent	HCV inh	Pf growth 96h	AmpC inh no detg	Pf growth 48h
CCN(CC)c1ccc(S(=O)(=O)N2CCCCC2)cc1NC(=O)C1CSC2(C)CCC(=O)N12 (centres undefined)	74%	3%	-24%	u	154%	12µM*
COc1ccc(C(c2nnnn2CC2CCCO2)N2CCN(c3ccccc3)CC2)cc1 (centres undefined)	-8%	3%	1%	34%	45%	u
Cc1cc(C)c2cc(CN(CCO)C(=O)NC3CCCCC3)c(=O)[nH]c2c1	-3%	2%	-7%	u	52%	-9%
CC(OC(=O)C1CC(=O)N(Cc2ccccc2)C1)C(=O)Nc1cccc(C#N)c1 (centres undefined)	0%	10%	24%	6.6µM*	34%	0%
Cc1cc(C)c2c(c1)c(C)cc1nnc(SCc3ccccc3C#N)n12	x	8%	x	x	x	x
COc1cccc(OC)c1OCC(=O)Nc1ccc(S(=O)(=O)N2CCCC2)cc1	-8%	x	8.9µM*	x	-12%	x
O=C(NC(=S)Nc1cccc(Cl)c1Cl)C1CC1	24%	u	-16%	3%	-34%	12µM*
Cc1cc(NCCCCO)n2c(nc3ccccc32)c1C#N	32%	0%	u	27%	-10%	10µM*
COc1ccc(C(C)=O)cc1CSc1nnc(Nc2ccccc2C)s1	0%	-2%	u	4.1µM*	-23%	u
c1ccc(-c2[nH]c(-c3ccccc3)[n+](CC3CO3)c2-c2ccccc2)cc1 (centres undefined)	u	-8%	u	10µM*	-5%	u
N#Cc1ccc(C=NN2CCCCCC2)cc1	28µM*	x	0%	x	x	x
Cc1ccc(C(=O)NC2CC(C)(C)NC(C)(C)C2)cc1Cl	2%	-3%	-2%	-21%	-8%	1%
Cc1cc(C)c2sc(N(CCCN(C)C)C(=O)c3ccc(S(=O)(=O)N(C)C4CCCCC4)cc3)nc2c1	-28%	-12%	10µM*	u	307%	10µM*
CC(C)(C)NCC(O)c1cc(Cl)c(N)c(Cl)c1 (centres undefined)	0%	-5%	-5%	11µM*!	-24%	12µM*
CCOC(=O)C1=C(OCc2ccc(Cl)cc2)C2C=C(C)C=CC2N=C1 (centres undefined)	33%	-7%	-20%	12µM*	-7%	x
COc1ccc(NC(=O)c2cc(-c3ccccc3O)no2)cc1	x	4%	x	x	x	x
c1ccc(Nc2nc(N3CCCCC3)nc(N3CCNCC3)n2)cc1	-5%	-10%	u	u	9%	u
COc1ccc(-c2nc(CSCC(=O)NC3CCN(Cc4ccccc4)CC3)c(C)o2)cc1OC	-6%	0%	5%	10µM*	106%	u
COc1ccc(NC(=O)CN(C)C(=O)c2cc(-c3ccccc3)nc3ccccc23)cc1	-9%	u	-4%	-1%	-35%	u
O=c1c2cnn(-c3ccccc3)c2ncn1Cc1ccco1	-6%	u	u	66%	-20%	x
O=C(C1CCC1)N1CCCc2cc(S(=O)(=O)Nc3ccc(F)cc3)ccc21	x	2%	x	x	x	x
COc1ccc(CNC(=O)Cc2ccc(NC(=O)N3CCSc4ncccc43)cc2)cc1	x	18%	x	x	x	x
Cc1cc(=O)n2c(C(=O)Nc3ccc(Br)cc3)c(C(=O)Nc3ccccc3)sc2n1	x	11%	x	x	x	x
